# Assay outcomes from PubChem BioAssay.
# In the library only some 12% were active in any assay of this set; here they are far more common.
# Sm TGR block – qHTS Assay for the Inhibitors of Schistosoma Mansoni Peroxiredoxins; Schistosoma mansoni thioredoxin glutathione reductase (TGR), Q962Y6; purified TGR, DTNB reduction, TNB absorbance 405 nm; Potency, µM (highest dose often 114 µM), for the others: at the highest dose activity change, negative = inhibition, hits mostly inhibitors; 360,000 compounds, 3% hits; AID 485364, 2010; note: % is set by controls: 0 for no effect and ±100 for the full control effect; nearly all actives have a fitted effect of over 60% in size
#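 First, TGR (20 nM dispensed) and NADPH were mixed with compound. Second, a 15 min room-temperature incubation followed. Third, further NADPH and then DTNB were added to start the reaction. Finally, TNB absorbance was monitored kinetically.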
# AmpC inh detg – qHTS Inhibitors of AmpC Beta-Lactamase (assay with detergent). AmpC hydrolysis of nitrocefin, absorbance 480 nm, 0.01% Triton. Potency, µM (doses to about 114 µM), for the others: at the highest dose activity change, negative = inhibition, actives largely listed as inhibitors. 370,000 compounds, 0.041% hits. AID 485294, 2010;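 note: 0% = no-compound wells and -100% = no-enzyme wells; nearly all actives have a fitted effect of over 25% in size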
# Target sequence (P00811 whole entry, looked up): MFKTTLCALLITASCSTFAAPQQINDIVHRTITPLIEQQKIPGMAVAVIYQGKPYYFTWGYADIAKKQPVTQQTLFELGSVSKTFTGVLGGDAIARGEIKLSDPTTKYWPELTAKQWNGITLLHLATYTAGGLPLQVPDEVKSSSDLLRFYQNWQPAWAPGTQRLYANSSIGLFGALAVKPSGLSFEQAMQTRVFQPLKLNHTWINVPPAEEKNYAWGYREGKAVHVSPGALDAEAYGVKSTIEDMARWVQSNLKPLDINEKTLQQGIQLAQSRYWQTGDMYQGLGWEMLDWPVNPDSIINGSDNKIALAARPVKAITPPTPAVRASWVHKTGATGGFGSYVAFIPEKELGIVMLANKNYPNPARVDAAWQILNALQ
#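 AmpC (5.3 nM in the dispensed reagent) in 20 mM phosphate pH 7.0 with 0.01% (detergent screen) or 0.0001% Triton X-100 was preincubated with compounds for 15 min at room temperature. Nitrocefin was then added from an 800 uM solution, and hydrolysis was followed at 480 nm.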
# SARS PLP yeast – qHTS of Yeast-based Assay for SARS-CoV PLP; S. cerevisiae expressing SARS-CoV PLpro, growth rescue; Potency, µM (highest dose often 32.9 µM), without a hit: at the top dose activity, positive = growth rescue, hits mostly activators; 330,000 compounds, 0.19% hits; AID 485353, 2010; calls by dose curve; note: 0% is about no effect; nearly all actives have a fitted effect of over 55% in size
# AmpC inh no detg – qHTS Inhibitors of AmpC Beta-Lactamase (assay without detergent). P00811. AmpC nitrocefin hydrolysis, absorbance 480 nm, 0.0001% Triton. Potency, µM (series often up to 57.1 µM), without a hit: at the highest dose activity change, negative = inhibition, usual class: inhibitors. 330,000 compounds, 0.52% hits. AID 485341, 2010;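 note: plate controls were no compound for no effect and no enzyme for full effect; nearly all actives have a fitted effect of over 20% in size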
#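 AmpC (5.3 nM in the dispensed reagent) in 20 mM phosphate pH 7.0 with 0.01% (detergent screen) or 0.0001% Triton X-100 was preincubated with compounds for 15 min at room temperature. Nitrocefin was then added from an 800 uM solution, and hydrolysis was followed at 480 nm.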
# Pf growth 96h – Primary qHTS for delayed death inhibitors of the malarial parasite plastid, 96 hour incubation. AID 504834, 2011. P. falciparum luciferase reporter growth, 96 h. Potency, µM (series often up to 28.7 µM), inactives show at the highest dose activity change, negative = inhibition, most hits filed as inhibitors. 320,000 compounds, 6.9% hits; note: % is set by controls: 0 for no effect and ±100 for the full control effect
#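 Parasite growth measured via integrated firefly luciferase reporter in P. falciparum. Infected erythrocytes at 2% hematocrit, 0.05% parasitemia final were treated 96 hours at 37 C under 5% CO2, and luminescence was read.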
# Pf growth 48h – Primary qHTS for delayed death inhibitors of the malarial parasite plastid, 48 hour incubation | P. falciparum luciferase growth in erythrocytes, 48 h | Potency, µM (series often up to 28.7 µM), for inactives: top-dose activity change, negative = inhibition, usual class: inhibitors | 310,000 compounds, 5.9% hits; note: % is set by controls: 0 for no effect and ±100 for the full control effect
#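 Luciferase-expressing parasites in RBCs, 2% Hct / 0.1% parasitemia final; RPMI 1640 + 0.5% Albumax; 37 C, 5% CO2, one generation; luminescence read-out, lower signal = inhibition.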
# * hit, by the source's call; i = inactive; ? = inconclusive; . = no result shown; [ ] = remark or other dose. Unless noted, calls come from the whole dose curve; as a rule, active = well fitted curve in the direction sought with a large enough effect; inconclusive = small, poorly fitted or top-dose-only effect, or another doubt; inactive = no such curve, though single readings can be large; an effect the other way counts as inactive or inconclusive. Potency is the fitted concentration of half-maximal effect.
SMILES,Sm TGR block,AmpC inh detg,SARS PLP yeast,AmpC inh no detg,Pf growth 96h,Pf growth 48h
NC(=O)c1ccccc1NS(=O)(=O)c1ccc2c(c1)OCCO2,4%,-13%,-9%,-16%,-3%,.
CC(C1CCN(Cc2nc(C3CC3)no2)CC1)N1CCOCC1 (configuration not stated),-2%[57.1 µM],6%,20%,-7%,13µM*,8%
Nc1c2c(nc3ccccc13)CCN(Cc1ccccc1)C2,2%,1%,-1%,-36%,8.3µM*,?
CC(=O)Nc1sc(-c2ccccc2)nc1-c1ccccc1,-6%,?,-3%,-16%,4.7µM*,4%
O=C(CN1C(=O)CSc2ccc(S(=O)(=O)N3CCCCC3)cc21)NCc1cccnc1,-3%,-15%,?,-13%,2.3µM*,?
Cc1cc(Cl)ccc1NC(=O)CN1C(=O)COc2ccc(S(=O)(=O)Nc3ccccc3)cc21,6%,22%,.,.,.,.
CC(C)(C)c1cc(NC(=O)c2ccc(OC3CCCC3)cc2)no1,3%,-7%,8%,-36%,12µM*,12µM*
CCOc1ccc(OCCC(=O)Nc2cccc(S(=O)(=O)N3CCCC3)c2)cc1,3%,-19%,-2%,-50%,15µM*,?
CCCn1c(SCC(=O)NCc2ccco2)nnc1-c1ccncc1,.,-14%,0%,-22%,13%,29%
CCOc1ccc2nc(N(CCCN(C)C)C(=O)c3ccc4c(c3)CCCC4)sc2c1,3%,5%,0%,177%,5.9µM*,?
CCOc1ccc(N(CC(=O)NN=C2CCN(C)CC2)S(=O)(=O)c2ccc(Br)cc2)cc1,-6%,-1%,0%,79%,15µM*,-3%
COc1ccc(/C=C/C(=O)NCC2COc3ccccc3O2)c(OC)c1 (configuration not stated),10%,-3%,-9%,-17%,?,-5%
CCOC(=O)N1CCN(C(=O)CN(c2ccc(C)cc2)S(=O)(=O)c2c(C)noc2C)CC1,-4%,?,-7%,186%,?,-10%
O=C(Nc1nccs1)c1ccc(Br)o1,-3%,-9%,-32%,-5%,185%,174%
COc1ccc(/C=N/N=C(\N)c2nonc2N)cc1,6%,-5%,3%,-26%,1.3µM*,i
COc1ccc(OCC(=O)NNC(=O)Cn2c(=O)cnc3ccccc32)cc1,-2%,-16%,-2%,-18%,13%,1%
COc1ccccc1CNCCSc1nnnn1C,1%,-4%,.,.,.,.
CNc1nc(SCc2ccc(C)cc2)nc2c1CCCC2,19%,9%,-35%,-1%,13µM*,7.4µM*
COc1ccc(/C(C)=C2\SC(=S)N(CCC(=O)O)C2=O)cc1,-21%,?,2%,-20%,-22%,.
COc1cc(/C=C/C(=O)OCC(=O)NC(=O)NC23CC4CC(CC(C4)C2)C3)ccc1OCC#N,-2%,-6%,-1%,8.9µM*,?,15µM*
Cc1ccc(OCC(=O)N/N=C/C=C/c2ccco2)c(Br)c1,28µM*,-2%,-10%,-28%,-15%,-1%
CCCCSc1nc(SCC(=O)NCc2ccco2)c2c3c(sc2n1)COC(C)(CC)C3 (configuration not stated),?,-9%,0%,-9%,9.3µM*,?
O=C(Cn1cc(C(=O)COc2ccccc2)c2ccccc21)NCc1ccco1,40µM*,?,2%,-20%,161%,-14%
CC1Sc2ccc(S(=O)(=O)CCC(=O)N(C)Cc3ccco3)cc2NC1=O (configuration not stated),?,3%,3%,-5%,28%,-12%
O=C(NCc1ccccc1)C1Cc2ccccc2CN1C(=O)c1ccco1 (configuration not stated),35µM*,9%,-6%,-21%,5%,-8%
SMILES,Sm TGR block,AmpC inh detg,SARS PLP yeast,AmpC inh no detg,Pf growth 96h,Pf growth 48h
CCC1=C(OC(=O)N(CC)CC)N2C(=O)OC(=NCC3CC3)[C@]2(Cc2ccccc2)[C@H]2C1=CC[C@H]1C(=O)NC(=O)[C@H]12,11%,-4%,3%,166%,7.4µM*,10µM*
COc1ccccc1CNC(=O)COC(=O)c1cc(C)nc2ccccc12,.,.,-5%,6%,.,.
O=C(CCCc1ccccc1)NC1CC(=O)N(c2ccc(Cl)cc2)C1 (configuration not stated),1%,2%,.,.,.,.
O=C(Nc1cccc2ccccc12)/C(=C/c1ccc([N+](=O)[O-])cc1)NC(=O)c1ccccc1,3%,-5%,5%,-30%,9.3µM*,?
COc1ccccc1CNc1nc(-c2cc(C)n(C)c2C)cs1,?,1%,1%,5%,-64%,?
CCc1[nH]nc(C(=O)NC2CCCN(Cc3ccccc3F)C2)c1C (configuration not stated),-22%,-4%,0%,-9%,13µM*,0%
COc1ccc(CN(C)Cc2cc(=O)oc3cc(C)c(C(C)C)cc23)cc1OC,-18%,-3%,-1%,61%,?,?
Cc1ccc(NC(=O)COC(=O)c2nn(-c3ccc(Cl)cc3)cc2O)cc1,.,.,1%,-43%,.,.
O=c1[nH]c(CNCc2cccnc2)nc2ccccc12,-4%,1%,2%,-10%,-7%,10%
Cn1c(SCc2c(Cl)cccc2Cl)nc(C(F)(F)F)cc1=O,4%,?,16%,-24%,54%,3%
O=C(CSc1nc(=O)[nH]c2c1CCC2)NCc1ccc(F)cc1,3%,3%,.,.,.,.
CN(c1ccc(C(=O)NC2CCCC2)cc1)S(=O)(=O)c1ccc(Cl)cc1,-24%,-4%,1%,-20%,33%,-19%
O=S(=O)(Nc1cccc2cn[nH]c12)c1ccc(F)cc1,-12%,1%,1%,-35%,110%,11%
COc1cn(CC(=O)Nc2ccc(C)cc2)c(CN2CCCCC2)cc1=O,18%,8%,.,.,.,.
O=C1CC(c2ccccc2)Oc2cc(O)cc(O)c21 (configuration not stated),-7%,4%,-2%,-47%,?,-4%
COc1ccc(NC(=O)c2sc3nc(N4CCOCC4)c4c(c3c2N)CC(C)(C)OC4)c(OC)c1,1%,-5%,-1%,-5%,1.7µM*,?
COc1ccc(-c2nc3ccc(NS(=O)(=O)c4ccc(Cl)cc4)cc3o2)cc1,3%,21%,.,.,.,.
